Drawing on PubChem BioAssay, this text covers growth inhibition, inhibition and outcome for 20 compounds.

A short description of assay [1]: antimalarial activity against Dd2 strain (AID 2302;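 active = growth inhibition above 50% at the single 2 µM test dose, taken to imply half-maximal potency below 2 µM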;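 also: 0% = DMSO untreated growth and 100% = chloroquine plus artemisinin killed control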). The settings on record: P. falciparum Dd2 in RBCs, LDH growth readout, 72 h; at 2 µM; hits give high values.
A short description of assay [2]: human hepatoma cell viability loss – ATP luminescence, cytotoxicity control for P. falciparum antimalarial project, primary screen (AID 2303;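 active = inhibition above 50%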;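 also: 0% = DMSO wells and 100% = digitonin-killed cells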). The settings on record: HepG2 viability, 24-48 h, at 10 µM, hits give high values.
The target of assay [3] is L-lactate dehydrogenase (Plasmodium falciparum (isolate CDC / Honduras)) (UniProt Q27743). Kind of assay: PfLDH activity inhibition – cell lysate, 3D7 strain, counter-screen for P. falciparum growth inhibition project (AID 2304).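 Also: 0% = vehicle and 100% = reference inhibitor.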 The settings on record: P. falciparum 3D7 crude extract, LDH APAD/NBT absorbance; at 2 µM; hits give high values. On the technique in general: Counterscreens check selectivity or assay interference.
Sequence of L-lactate dehydrogenase (Plasmodium falciparum (isolate CDC / Honduras)) (Q27743 whole entry, looked up): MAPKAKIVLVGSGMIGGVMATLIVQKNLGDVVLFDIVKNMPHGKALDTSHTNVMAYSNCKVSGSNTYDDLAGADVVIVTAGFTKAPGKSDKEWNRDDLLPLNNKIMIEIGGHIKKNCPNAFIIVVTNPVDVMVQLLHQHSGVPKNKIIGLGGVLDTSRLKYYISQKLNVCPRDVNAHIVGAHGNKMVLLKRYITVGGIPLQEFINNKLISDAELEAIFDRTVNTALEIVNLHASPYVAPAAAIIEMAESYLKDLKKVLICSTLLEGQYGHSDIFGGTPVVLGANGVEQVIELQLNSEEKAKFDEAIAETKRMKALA

Assay [4] is described as follows: inhibition of 3D7 malaria parasite growth – strain 3D7 (AID 2306).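 Also: 0% = DMSO wells and 100% = chloroquine plus artemisinin control wells.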 The settings on record: P. falciparum 3D7 erythrocytic growth, LDH absorbance, 72 h; at 2 µM; hits give high values.
The target in assay [5] is Calcium-dependent protein kinase 1 (Plasmodium falciparum (isolate 3D7)) (UniProt P62344). Put plainly: PfCDPK1 kinase inhibitors, biochemical, TCAMS library (AID 1159585; cut-off not given, nearly all actives have IC50 up to about 0.98 µM;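 also: inhibitors leave more ATP so luminescence rises with inhibition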). The settings on record: recombinant PfCDPK1, Kinase-Glo ATP depletion luminescence. On the technique in general: Kinase-Glo measures the ATP left after a reaction by luminescence.
Sequence of Calcium-dependent protein kinase 1 (Plasmodium falciparum (isolate 3D7)) (P62344 whole entry, looked up): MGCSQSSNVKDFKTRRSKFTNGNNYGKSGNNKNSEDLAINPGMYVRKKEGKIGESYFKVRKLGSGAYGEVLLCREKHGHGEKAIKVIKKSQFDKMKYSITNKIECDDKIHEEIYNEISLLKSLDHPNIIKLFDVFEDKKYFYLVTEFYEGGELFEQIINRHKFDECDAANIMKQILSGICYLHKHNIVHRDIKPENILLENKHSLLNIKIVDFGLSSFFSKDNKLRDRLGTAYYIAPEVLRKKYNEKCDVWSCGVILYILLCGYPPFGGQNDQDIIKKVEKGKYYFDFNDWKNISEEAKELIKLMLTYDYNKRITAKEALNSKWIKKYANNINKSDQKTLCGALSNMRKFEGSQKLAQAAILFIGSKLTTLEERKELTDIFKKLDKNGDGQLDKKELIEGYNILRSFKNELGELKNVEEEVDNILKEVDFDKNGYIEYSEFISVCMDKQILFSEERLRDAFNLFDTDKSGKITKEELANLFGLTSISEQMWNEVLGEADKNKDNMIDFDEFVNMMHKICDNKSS
Assay [6] concerns the target Plasmodium falciparum protein kinase 6 (PK6, PF3D7_1337100) (UniProt Q8IDW1). Put plainly: PfPK6 kinase inhibitors, biochemical, TCAMS library (AID 1159586). The settings on record: recombinant PfPK6, Kinase-Glo ATP depletion luminescence.
Assay [7] has as its target Protein kinase 7 (PK7), Plasmodium falciparum 3D7 (PF3D7_0213400) (UniProt Q7YTF7). Put plainly: inhibition of Plasmodium PK7 catalytic activity – biochemical, TCAMS antimalarial set, Kinase-Glo luminescence (AID 1159587). The settings on record: recombinant PfPK7, Kinase-Glo ATP depletion luminescence.
The target of assay [8] is Calcium-dependent protein kinase 4 (Plasmodium falciparum (isolate 3D7)) (UniProt Q8IBS5). Kind of assay: PfCDPK4 kinase inhibitors, biochemical, TCAMS library (AID 1159588; cut-off not given, nearly all actives have IC50 up to about 0.91 µM). Particulars: recombinant PfCDPK4, Kinase-Glo ATP depletion luminescence.
Sequence of Calcium-dependent protein kinase 4 (Plasmodium falciparum (isolate 3D7)) (Q8IBS5 whole entry, looked up): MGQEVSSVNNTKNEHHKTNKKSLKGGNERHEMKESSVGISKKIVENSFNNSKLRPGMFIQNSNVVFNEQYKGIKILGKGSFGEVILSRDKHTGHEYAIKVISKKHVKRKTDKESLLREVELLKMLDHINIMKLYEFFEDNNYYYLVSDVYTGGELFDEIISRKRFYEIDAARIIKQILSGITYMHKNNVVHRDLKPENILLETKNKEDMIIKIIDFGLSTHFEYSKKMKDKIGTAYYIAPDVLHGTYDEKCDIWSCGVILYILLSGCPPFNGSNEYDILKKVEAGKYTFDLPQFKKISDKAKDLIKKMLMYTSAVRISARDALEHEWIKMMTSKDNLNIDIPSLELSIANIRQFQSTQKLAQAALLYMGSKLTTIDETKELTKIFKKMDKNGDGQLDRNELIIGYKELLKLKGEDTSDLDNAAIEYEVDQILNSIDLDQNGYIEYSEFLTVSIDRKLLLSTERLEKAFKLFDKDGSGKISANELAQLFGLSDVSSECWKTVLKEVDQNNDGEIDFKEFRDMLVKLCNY

A number with no mark means an inactive call. For some of these results: Entries with a potency or affinity are not part of this list. Calls of active or inactive are those of the source. Unless noted, no rule for the calls is given here.

Sequence of Protein kinase 7 (PK7), Plasmodium falciparum 3D7 (PF3D7_0213400) (Q7YTF7 1-343): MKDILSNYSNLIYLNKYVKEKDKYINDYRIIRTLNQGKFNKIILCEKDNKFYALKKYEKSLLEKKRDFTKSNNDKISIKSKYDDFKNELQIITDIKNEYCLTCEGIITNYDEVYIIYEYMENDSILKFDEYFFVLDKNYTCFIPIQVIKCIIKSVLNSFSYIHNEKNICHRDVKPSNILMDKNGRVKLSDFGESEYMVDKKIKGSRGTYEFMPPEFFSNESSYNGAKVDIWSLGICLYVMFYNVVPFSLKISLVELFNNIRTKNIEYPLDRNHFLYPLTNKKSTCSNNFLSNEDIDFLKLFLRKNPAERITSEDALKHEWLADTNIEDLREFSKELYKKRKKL
Sequence of Plasmodium falciparum protein kinase 6 (PK6, PF3D7_1337100) (Q8IDW1 1-305): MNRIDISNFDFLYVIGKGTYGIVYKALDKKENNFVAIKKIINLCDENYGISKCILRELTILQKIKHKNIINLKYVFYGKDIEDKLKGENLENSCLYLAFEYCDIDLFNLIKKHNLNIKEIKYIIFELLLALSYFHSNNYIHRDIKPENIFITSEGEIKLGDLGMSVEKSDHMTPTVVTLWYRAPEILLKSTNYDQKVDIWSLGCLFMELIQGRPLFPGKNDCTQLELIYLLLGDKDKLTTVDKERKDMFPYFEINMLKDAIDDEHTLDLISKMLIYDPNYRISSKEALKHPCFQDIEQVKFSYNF

Consider `Cc1cc(NN=Cc2ccc(Cl)cc2)c2cccc(C)c2n1`, for which the growth inhibition in assay [1] was 47%; in assay [4], 103% (active). The results for the inhibition in assay [2] and in assay [3] were -1% and 2%, respectively. Moreover, the outcome in assay [5], in assay [6], in assay [7] and in assay [8] was inactive.
Consider `Cc1ccc(NC(=O)c2ccc(CN3CCCN(Cc4cccc(O)c4)CC3)cc2)cc1`, for which the results for the growth inhibition in assay [1] and in assay [4] were 31% and 90% (active), respectively. The inhibition (usually the change of the read-out against control, counted positive when it falls) is 39% in assay [2] and -5% in assay [3]. For the same compound, the result in assay [5], in assay [6], in assay [7] and in assay [8] was inactive.
On to `Cc1cccc2[nH]c(-c3ccc(-c4ccc(NC(=O)Nc5ccc(Cl)c(Cl)c5)cc4)cc3)nc12`, for which the values for the growth inhibition in assay [1] and in assay [4] were 100% (active) and 101% (active), respectively. In addition, the results for the inhibition in assay [2] and in assay [3] were 37% and 0%, respectively. The outcome in assay [5], in assay [6], in assay [7] and in assay [8] was inactive.
Regarding `Cc1ccc(NC(=O)NC2CCN(CCCCCNC(=O)/C=C/c3ccc(Cl)c(Cl)c3)CC2)cc1C`, the growth inhibition in assay [1] is 25%; in assay [4] it was 101% (active). Besides, the inhibition in assay [2] was 36%; in assay [3], -3%. Further, the outcome in assay [5], in assay [6], in assay [7] and in assay [8] was inactive.
For the compound `Cn1c(N)c(C(=O)CSc2nnc(-c3cccs3)n2Cc2ccccc2)c(=O)n(C)c1=O`, the growth inhibition is 68% (active) in assay [1] and 85% (active) in assay [4]. Besides, the inhibition in assay [2] is -13%; in assay [3], -3%. Also, the outcome in assay [5], in assay [6], in assay [7] and in assay [8] was inactive.
`C=C[C@]1(C)C[C@@H](OC(=O)c2n[nH]c3ccccc3c2=O)[C@]2(C)[C@H](C)CC[C@]3(CCC(=O)[C@H]32)[C@@H](C)[C@@H]1O`: the growth inhibition is 84% (active) in assay [1] and 96% (active) in assay [4]. Also, the inhibition in assay [2] is -6%; in assay [3] it was 0%. Also, the result in assay [5], in assay [6], in assay [7] and in assay [8] was inactive.
Consider `Cc1ccc(-c2cccc3c(NC(=O)Nc4ccc5nccc(N6CCN(C)CC6)c5c4)cccc23)cn1`, for which the growth inhibition in assay [1] was 89% (active); in assay [4], 90% (active). Besides, the values for the inhibition in assay [2] and in assay [3] were 6% and -7%, respectively. Moreover, the outcome in assay [5], in assay [6], in assay [7] and in assay [8] was inactive.
For `Cc1cc(NC(=O)Nc2ccc3ncccc3c2)c2ccccc2n1`, the growth inhibition in assay [1] was 27%; in assay [4], 93% (active). Further, the inhibition is 6% in assay [2] and -3% in assay [3]. The result in assay [5], in assay [6], in assay [7] and in assay [8] was inactive.
Regarding `O=C(N[C@@H](CC1CCCCC1)C(=O)NCCN1CCCCC1)c1ccc(O)c(-c2cccc(C(F)(F)F)c2)c1`, the growth inhibition was 97% (active) in assay [1] and 99% (active) in assay [4]. The inhibition is -5% in assay [2] and 6% in assay [3]. Further, the outcome in assay [5], in assay [6], in assay [7] and in assay [8] was inactive.
For `CCOc1ccc(N(CC)S(=O)(=O)c2cc(Br)cc3c2N(C(=O)C2CC2)CC3)cc1`, the figures for the growth inhibition in assay [1] and in assay [4] were 97% (active) and 99% (active), respectively. Besides, the inhibition in assay [2] was -4%; in assay [3], -5%. The outcome in assay [5], in assay [6], in assay [7] and in assay [8] was inactive.
As to `Fc1cccc(COc2ccc(Nc3ncnc4sc(C#CCNC5CCCC5)cc34)cc2Cl)c1`, the growth inhibition in assay [1] was 78% (active); in assay [4] it was 100% (active). Moreover, the inhibition in assay [2] and in assay [3] was 3% in each case. For the same compound, the result in assay [5], in assay [6], in assay [7] and in assay [8] was inactive.
For the compound `COc1cc(NCC(O)CNc2cc(OC)c3ccccc3n2)nc2ccccc12`, the growth inhibition in assay [1] was 93% (active); in assay [4], 100% (active). In addition, the figures for the inhibition in assay [2] and in assay [3] were 42% and 5%, respectively. Besides, the outcome in assay [5], in assay [6], in assay [7] and in assay [8] was inactive.
Consider `FC(F)(F)c1ccc2nc(-c3ccc(-c4ccc(CNCc5ccccc5)cc4)cc3)[nH]c2c1`, for which the results for the growth inhibition in assay [1] and in assay [4] were 96% (active) and 101% (active), respectively. Besides, the inhibition in assay [2] is 22%; in assay [3] it was -5%. Besides, the result in assay [5], in assay [6], in assay [7] and in assay [8] was inactive.
Take `COc1cccc(OC)c1OCCCOc1c(C)nc(N)nc1N`: the growth inhibition in assay [1] is -1%; in assay [4], 97% (active). Further, the inhibition in assay [2] is 31%; in assay [3], 0%. For the same compound, the outcome in assay [5], in assay [6], in assay [7] and in assay [8] was inactive.
With `Cc1cccc2[nH]c(-c3cccc(-c4ccc(CN5CCCC5CN)cc4)c3)nc12` (stereo not given), the growth inhibition was 47% in assay [1] and 101% (active) in assay [4]. Besides, the inhibition in assay [2] is 19%; in assay [3] it was 3%. Further, the result in assay [5], in assay [6], in assay [7] and in assay [8] was inactive.
Turning to `Nc1cc(-c2cccc(Cl)c2)nn1-c1ccnc2cc(Cl)ccc12`, the growth inhibition in assay [1] is 33%; in assay [4] it was 99% (active). Besides, the figures for the inhibition in assay [2] and in assay [3] were -3% and -2%, respectively. Also, the outcome in assay [5], in assay [6], in assay [7] and in assay [8] was inactive.
Consider `COc1ccc2c(c1C1CCN(CCCCNC(=O)c3ccc(NC(=O)c4ccc(Cl)cc4)cc3)CC1)CCCC2`, for which the growth inhibition is 99% (active) in assay [1] and 101% (active) in assay [4]. In addition, the figures for the inhibition in assay [2] and in assay [3] were 19% and -2%, respectively. Further, the outcome in assay [5], in assay [6], in assay [7] and in assay [8] was inactive.
Consider `COc1cccc(CNC[C@@H](O)[C@H](Cc2ccccc2)NC(=O)c2cc(N3CCCC3=O)c3[nH]cc(C(C)C)c3c2)c1`, for which the values for the growth inhibition in assay [1] and in assay [4] were 98% (active) and 96% (active), respectively. The inhibition in assay [2] is 5%; in assay [3] it was 3%. In addition, the outcome in assay [5], in assay [6], in assay [7] and in assay [8] was inactive.
As for `COc1ccc(-c2cccc(NC(=O)c3ccc(Cl)cc3)c2)cc1CN1CCCN(C)CC1`, the growth inhibition in assay [1] is 95% (active); in assay [4], 101% (active). For the same compound, the inhibition in assay [2] is 29%; in assay [3], -8%. The outcome in assay [5], in assay [6], in assay [7] and in assay [8] was inactive.
`Oc1ccc(Nc2nc(NCc3ccco3)c3ccccc3n2)cc1`: the growth inhibition in assay [1] is 78% (active); in assay [4], 101% (active). The inhibition in assay [2] was 7%; in assay [3], -3%. In addition, the result in assay [5], in assay [6], in assay [7] and in assay [8] was inactive.
